Screen size: about 1,300 compounds; about 240 (18%) were called active. Another 8% or so got no clear call; they are omitted. The rule behind the calls is not given here. The list is a sample of the results. Entries with a potency or affinity are not part of this list.

The experiment can be described thus: HepG2 cell cytotoxicity, dose response, cytotoxicity control, cherry-picked samples (AID 1159577). The conditions noted are these: HepG2 cytotoxicity counterscreen, plate reader; series mostly up to 19.5 µM. (The purpose of a counterscreen is to sort out artefacts and off-target activity.)
As for `O=C(c1ccccn1)N1CC(=O)N2[C@H](C1)[C@@H](c1ccc(C#CCc3ccccc3)cc1)[C@@H]2CO`, the molecule was called inactive. As for `CCCN(C)C[C@@H]1Oc2cc(C#CC3CCCC3)ccc2S(=O)(=O)N([C@@H](C)CO)C[C@@H]1C`, the molecule was classed as inactive. With `COc1ccc2c3c(n(C)c2c1)[C@H](CO)N(C(=O)Nc1ccc(F)cc1)CC31CN(Cc2cccnc2)C1` the entry was “inactive”; with `COc1ccc2c3c(n(C)c2c1)[C@@H](CO)N(C(=O)Nc1ccc(F)cc1)CC31CCN(Cc2cccnc2)CC1`, “inactive”.

Turning to `COc1ccc2c3c(n(C)c2c1)[C@H](CO)N(C(=O)Nc1ccc(F)cc1)CC31CN(C(=O)NC2CCCC2)C1`, the call was inactive.

Consider `COc1ccc2c3c(n(C)c2c1)[C@@H](CO)N(C(=O)Nc1ccc(F)cc1)CC31CN(C(=O)c2ccccc2F)C1`, for which the call was inactive. As for `COc1ccc2c3c(n(C)c2c1)[C@@H](CO)N(S(C)(=O)=O)CC31CCN(C(=O)CN(C)C)CC1`, the outcome was inactive. Regarding `COc1ccc2c3c(n(C)c2c1)[C@H](CO)N(C(=O)Nc1ccc(F)cc1)CC31CCN(C)CC1`, the molecule was classed as inactive.

With `COc1ccc2c3c(n(C)c2c1)[C@@H](CO)N(Cc1ccccc1)CC31CCN(S(=O)(=O)c2ccc(C)cc2)CC1`, the molecule was called inactive. Turning to `COc1ccc2c3c(n(C)c2c1)[C@@H](CO)N(C(=O)Nc1ccccc1F)CC31CCN(C)CC1`, the molecule was called inactive. As to `COc1ccc(-c2ccccc2[C@H]2[C@@H](C#N)N(C(=O)NC3CCCCC3)[C@H]2CO)cc1`, the call was inactive. Regarding `C[C@H](CO)N1C[C@H](C)[C@H](CN(C)S(=O)(=O)c2ccc([N+](=O)[O-])cc2)OCc2ccccc2-c2c(n(C)c3ccccc23)C1=O`, the outcome was inactive. As for `CCNC(=O)c1cc2c(c(-c3cccc(-c4ccccc4F)c3)n1)[C@@H](CCO)N(C(=O)CC1CC1)C2`, the outcome was inactive. In the case of `C[C@H]1CN([C@@H](C)CO)C(=O)c2c(c3ccccc3n2C)-c2ccccc2CO[C@H]1CN(C)S(=O)(=O)c1ccc(Cl)cc1`, the molecule was called inactive. As to `C[C@@H](C(=O)N(C)C[C@@H]1OCc2ccccc2-c2c(n(C)c3ccccc23)C(=O)N([C@@H](C)CO)C[C@@H]1C)c1ccccc1`, the molecule was called inactive. As to `COc1cccc(S(=O)(=O)N(C)C[C@@H]2Oc3ncc(C#Cc4ccc(C(F)(F)F)cc4)cc3C(=O)N([C@H](C)CO)C[C@@H]2C)c1`, the call was inactive.

In the case of `C[C@H](CO)N1C[C@H](C)[C@@H](CN(C)S(=O)(=O)c2ccccc2)Oc2ccc(NC(=O)Cc3cn(C)c4ccccc34)cc2C1=O`, the molecule was called inactive. With `C[C@@H]1CN([C@H](C)CO)C(=O)c2cccc(NS(=O)(=O)c3ccccc3)c2O[C@H]1CN(C)Cc1ccc(Oc2ccccc2)cc1` the entry was “inactive”.

These data come from PubChem BioAssay AID1159577 (Broad Institute, 2015).
